Unmarked numbers belong to inactive results. How the calls were made is not given here.

A short description of this assay: GFP fluorescence inhibitors and quenchers, late-stage follow-up, artefact control for Rin1-Abl interaction inhibitor project, biochemical, dose response, round 2 (AID 686965). The conditions noted are these: GFP fluorescence quenching/inhibition counterscreen.
As to `Cn1ccc(OCc2ccccc2)cc1=O`, the IC50 is over 67.5 µM.

As to `O=c1cc(OCc2ccc(F)cc2)cc[nH]1`, the IC50 is over 67.5 µM.

As for `COc1cc(OCc2ccccc2)ccn1`, the IC50 is over 67.5 µM.

For the compound `COc1ccc(COc2cc[nH]c(=O)c2)cc1`, the IC50 was over 67.5 µM.

On to `Cn1ccc(OCc2ccc(F)cc2)cc1=O`, for which the IC50 is over 67.5 µM.

As to `O=c1cc(OCc2ccccc2)cc[nH]1`, the IC50 was over 67.5 µM.

Turning to `COc1cc(OCc2ccc(F)cc2)ccn1`, the IC50 is over 67.5 µM.

Take `COc1ccc(COc2ccn(C)c(=O)c2)cc1`: the IC50 is over 67.5 µM.

In the case of `Nc1cc(OCc2ccccc2)ccn1`, the IC50 is over 67.5 µM.

On to `COc1ccc(COc2ccnc(OC)c2)cc1`, for which the IC50 was over 67.5 µM.

Values taken from PubChem BioAssay AID686965 (The Scripps Research Institute Molecular Screening Center, 2013).
